PKM2 activator: activators of human pyruvate kinase M2; P14618; purified PKM2, Kinase-Glo ATP luminescence, activation; response scale: 0% is enzyme alone, no compound; Potency, µM (doses to about 57.5 µM), without a hit: at the top dose activation, usual class: activators; 0.34% of 260,000 active; AID 1631; also: % is scaled to controls: 0 for no effect and ±100 for the full control effect; nearly all actives have a fitted effect of over 55% in size
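Kinase-Glo luminescence reports ATP generated from ADP (0.1 mM) and PEP (0.5 mM) by purified hPK-M2 after 1 h at room temperature, pH 7.2 imidazole buffer; intermediate enzyme activity allows detecting inhibitors and activators.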
GLS inhibitor: inhibitors of human glutaminase (GLS); O94925; Potency, µM (titrated, usually from 45.5 µM), for the others: at the highest dose activity change, negative = inhibition, most hits filed as inhibitors; 0.21% of 410,000 active; AID 624170; GLS enzymatic activity, qHTS titration; also: % is scaled to controls: 0 for no effect and ±100 for the full control effect
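Assay buffer: 45 mM KH2PO4 pH 8.2, 0.02% Tween-20. hKGA acts on L-glutamine (1 mM solution added); product glutamate is reported by an oxidase/peroxidase Amplex Red coupling, with fluorescence taken at baseline and 30 min.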
PLK1 PBD inh: blocks phosphopeptide binding to human PLK1 polo-box domain; AID 720504; Potency, µM, for inactives: max response, negative = inhibition, hits mostly inhibitors; P53350; Plk1 PBD binding of FITC phosphopeptide, fluorescence polarization; 2.8% of 360,000 active; also: series mostly up to about 57 µM; % is scaled to controls: 0 for no effect and ±100 for the full control effect; nearly all actives have a fitted effect of over 65% in size
VDR inh: inhibitors of human vitamin D receptor; Potency, µM, without a hit: max response, negative = inhibition, most hits filed as inhibitors; 0.93% of 400,000 active; VDR-SRC2-3 peptide fluorescence polarization, 2 h; P11473; also: % is scaled to controls: 0 for no effect and ±100 for the full control effect
Target sequence (P11473 whole entry, looked up): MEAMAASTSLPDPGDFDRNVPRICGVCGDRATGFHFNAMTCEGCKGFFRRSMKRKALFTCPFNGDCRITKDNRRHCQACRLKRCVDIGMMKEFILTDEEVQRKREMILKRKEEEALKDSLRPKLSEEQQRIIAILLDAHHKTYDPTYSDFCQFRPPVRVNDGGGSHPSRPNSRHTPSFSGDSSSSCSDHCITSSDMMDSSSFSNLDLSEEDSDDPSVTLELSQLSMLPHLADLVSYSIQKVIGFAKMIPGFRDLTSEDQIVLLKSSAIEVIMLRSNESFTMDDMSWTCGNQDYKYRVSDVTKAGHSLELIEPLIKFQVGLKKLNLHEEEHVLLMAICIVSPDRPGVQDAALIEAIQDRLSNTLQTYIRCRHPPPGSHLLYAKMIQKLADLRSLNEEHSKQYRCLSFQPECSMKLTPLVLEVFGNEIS
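The screen uses fluorescence polarization to detect compounds that interfere with recruitment of the SRC2-3 coactivator peptide to VDR; plates are read after 2 h at room temperature.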
Mito fusion act: blocks mitochondrial division or promotes mitochondrial fusion | S. cerevisiae fusion-defective mutant growth rescue, CellTiterGlo 48 h | Potency, µM (top dose mostly 46.1 µM), for the others: top-dose growth rescue (activation), actives largely listed as activators | 0.23% of 320,000 active | AID 485298; also: % of control where 0% means no effect; nearly all actives have a fitted effect of over 45% in size
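Luminescent cell viability in 1536-well qHTS format served as the measure of rescued growth in ts fusion-mutant S. cerevisiae cultured on non-fermentable YPEG for 48 hours at 37C.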
GCN5L2 inh: inhibitors of human GCN5L2 histone acetyltransferase. Q92830. GCN5L2 HAT assay, ThioGlo1 CoA-SH fluorescence. Potency, µM (series often up to 58.9 µM), for inactives: at the top dose activity change, negative = inhibition, actives largely listed as inhibitors. 0.21% of 390,000 active; also: % is scaled to controls: 0 for no effect and ±100 for the full control effect
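Fluorescence readout, Ex340nm/Em540nm: ThioGlo1 (50uM final) reacts with free CoA thiol released as 20nM GCN5L2 acetylates H3(1-25) peptide (75uM) using acetyl-CoA (70uM). Compound and enzyme sat 15 min beforehand; 20 min room-temperature reaction.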
The depositor's hits bear a star; ? = inconclusive; / = no result shown; ! = a repeat was not active; [ ] = remark or other dose. Most compounds without a hit are left out; they make up all but 3.4% or so of the library. Calls follow the shape of the dose curve; as a rule, active = well fitted curve in the direction sought with a large enough effect; inconclusive = small, poorly fitted or top-dose-only effect, or another doubt; inactive = no such curve, though single readings can be large; an effect the other way counts as inactive or inconclusive. Potency is read from the fitted curve at half-maximal effect.

SMILES | PKM2 activator | GLS inhibitor | PLK1 PBD inh | VDR inh | Mito fusion act | GCN5L2 inh
O=c1c2cc(F)ccc2sn1-c1ccccc1Cl | / | ? | 2.7µM* | / | / | /
N#Cc1c(SCC(N)=O)nsc1SCc1ccc(Cl)cc1 | -8% | 5% | -2% | 5% | 8% | 1%
COc1ccc(C(=O)Nc2ccc(S(=O)(=O)Nc3cnc4ccccc4n3)cc2)cc1 | -1% | 6% | -16% | 9% | 4% | -7%
Cc1nn(C(C)C(=O)NCCCN2CCCCCC2)c(=O)c2c1sc1ccccc12 (stereo not given) | / | -6% | 27µM* | -20% | -1% | -4%
COc1ccc(C(=O)O)cc1S(=O)(=O)N1CCSCC1 | -1% | 0% | -1% | -3% | -1% | -11%
O=C(Nc1ccccc1Br)c1c(F)cccc1Cl | 8% | 12% | -5% | -11% | 5% | 2%
O=C(NCc1cccc(Br)c1)c1ccc(-n2cnc3cccnc32)cc1 | / | -11% | / | 4% | / | -2%
CCCCOc1ccc(C(=S)N2CCC(C(N)=O)CC2)cc1 | -2% | 3% | ? | -24% | 0% | -2%
CC1(C)C(=O)C=C[C@@]2(C)C1C=C[C@@]1(C)C2CC[C@@]2(C)C(c3ccoc3)OC(=O)C3OC312 (stereo not given in full) | / | / | / | 3.5µM* | / | -18%
Cc1ccc(Nc2nnns2)cc1C | -5% | 5% | 27µM* | 45µM* | 8% | -4%
COc1ccc(Nc2nc(S(=O)(=O)c3ccc(C)cc3)c(Cl)s2)cc1 | 8% | -5% | -7% | 6% | ? | -8%
Cc1cc(S(=O)(=O)N2CCOCC2)ccc1OCC(=O)NCc1ccccn1 | 4% | -11% | -13% | -11% | -3% | -4%
CC1(C)Nc2ccc(O)cc2-c2c1ssc2=S | -1% | 21% | 27µM* | ? | 4% | -4%
CCC(C)c1ccc(NC(=O)Nc2cccnc2)cc1 (stereo not given) | -1% | -2% | -3% | -11% | 6% | -7%
CC1=C(C#N)C(/C=N/OCc2ccc(F)cc2Cl)CC(=O)N1 (stereo not given) | 12% | 33% | 30µM* | ? | 3% | 0%
Cc1cccc(N2CCN(C(=S)c3ccc4c(c3)OCO4)CC2)c1 | / | -7% | 11µM* | 79µM* | / | /
COc1cc2cc(C)c(SCC(=O)N3CCN(C(=O)c4ccco4)CC3)nc2cc1OC | 18µM* | 4% | -18% | -4% | -5% | -11%
COc1cccc(NC(=O)c2cc(-c3ccc(C)o3)nc3ccccc23)c1 | -3% | -4% | -19% | ? | -7% | -15%
CN(C)c1ccc(/C=N/NC(=S)NCc2ccccc2)cc1 | 0% | 42% | 24µM* | -27% | -4% | -9%
O=C1CC(c2ccccc2)CC(=O)C1Sc1ccc(Cl)cc1 (stereo not given) | -4% | 5% | 21µM* | ? | 19% | 0%
CN(C(=O)CCc1ccccc1F)C1CCCN(Cc2ccccc2F)C1 (stereo not given) | 1% | ? | 3.4µM* | 35µM* | 0% | -7%
O=C(CCNC(=O)c1ccc(Br)cc1)Nc1nc2ccccc2[nH]1 | / | -7% | 5% | 13% | -1% | -14%
NC(=O)C1CCN(C(=O)CC(c2ccccc2)c2ccccc2)CC1 | 3%[11.5 µM] | 4% | -16% | -10% | -1% | 32µM*
Cc1nc2c(C#N)c[nH]n2c(=O)c1CCO | -2% | -12% | 9.5µM* | 28µM* | 11% | -21%
CC(C)(C)C(=O)Nc1cccc(C(=O)OCc2cc(=O)n3nc(C4CC4)sc3n2)c1 | / | 5% | / | -1% | / | 24%
O=C1c2ccccc2C(=O)N1c1ccc2ncccc2c1 | / | / | / | -10% | / | /
c1ccc(Cc2nnc3sc(-c4ccc5c(c4)OCCO5)nn23)cc1 | 0% | -17% | -7% | 0% | 14% | -9%

Source: PubChem BioAssay (National Center for Advancing Translational Sciences (NCATS))
